Sampled rows, rich in hits. Any-hit rate of the full collection: about 3%.
GCN5L2 inh: blocks human GCN5L2 histone acetyltransferase. Q92830. GCN5L2 HAT assay, ThioGlo1 CoA-SH fluorescence. Potency, µM (series often up to 58.9 µM), most hits filed as inhibitors. 390,000 tested, 0.21% active
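Compounds, pin-transferred from DMSO stocks, meet 20nM GCN5L2 for 15 min before the reaction begins with H3(1-25) peptide (75uM) and acetyl-CoA (70uM). Thiol-reactive ThioGlo1 reports CoA release over 20 min at room temperature.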
PLK1 PBD inh: blocks phosphopeptide binding to human PLK1 polo-box domain; P53350; Plk1 PBD binding of FITC phosphopeptide, fluorescence polarization; Potency, µM, most hits filed as inhibitors; 360,000 tested, 2.8% active; AID 720504; note: series mostly up to about 57 µM; nearly all actives have a fitted effect of over 65% in size
VDR inh: inhibitors of human vitamin D receptor; P11473; VDR-SRC2-3 peptide fluorescence polarization, 2 h; Potency, µM, actives largely listed as inhibitors; 400,000 tested, 0.93% active; AID 504847
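Two reagent solutions held at 4 deg C in the dark were dispensed, compounds pinned at 23 nl, and the mixture incubated 2 h at room temperature. Read-out: fluorescence polarization of VDR–SRC2-3 peptide binding.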
TSG101-PTAP inh: blocks PTAP/TSG101 interaction to inhibit HIV-1 budding; Fluorescence polarization, FITC-PTAP peptide / Tsg101 binding; Potency, µM (titrated, usually from 115 µM), hits mostly inhibitors; 340,000 tested, under 10 active; AID 493005; active = well fitted inhibition curve with a large enough effect in the main read-out, with a control signal flat, not every such curve was filed as active; inconclusive = small, poorly fitted or top-dose-only effect, or effect the other way, or a change in a side signal; inactive = no such curve, though single readings can be large or run the other way
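Fluorescence anisotropy tracks displacement of a FITC-tagged PTAP peptide (50 nM) from the Tsg101 binding domain (10 uM), following a 20 min room-temperature incubation at pH 7.5.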
USP1-UAF1 inh: inhibitors of human USP1/UAF1 deubiquitinase | Potency, µM (highest dose often 57.1 µM), hits mostly inhibitors | O94782 | recombinant USP1/UAF1, Ub-Rhodamine cleavage fluorescence | 390,000 tested, 0.23% active; note: nearly all actives have a fitted effect of over 60% in size
Target sequence (O94782 whole entry, looked up): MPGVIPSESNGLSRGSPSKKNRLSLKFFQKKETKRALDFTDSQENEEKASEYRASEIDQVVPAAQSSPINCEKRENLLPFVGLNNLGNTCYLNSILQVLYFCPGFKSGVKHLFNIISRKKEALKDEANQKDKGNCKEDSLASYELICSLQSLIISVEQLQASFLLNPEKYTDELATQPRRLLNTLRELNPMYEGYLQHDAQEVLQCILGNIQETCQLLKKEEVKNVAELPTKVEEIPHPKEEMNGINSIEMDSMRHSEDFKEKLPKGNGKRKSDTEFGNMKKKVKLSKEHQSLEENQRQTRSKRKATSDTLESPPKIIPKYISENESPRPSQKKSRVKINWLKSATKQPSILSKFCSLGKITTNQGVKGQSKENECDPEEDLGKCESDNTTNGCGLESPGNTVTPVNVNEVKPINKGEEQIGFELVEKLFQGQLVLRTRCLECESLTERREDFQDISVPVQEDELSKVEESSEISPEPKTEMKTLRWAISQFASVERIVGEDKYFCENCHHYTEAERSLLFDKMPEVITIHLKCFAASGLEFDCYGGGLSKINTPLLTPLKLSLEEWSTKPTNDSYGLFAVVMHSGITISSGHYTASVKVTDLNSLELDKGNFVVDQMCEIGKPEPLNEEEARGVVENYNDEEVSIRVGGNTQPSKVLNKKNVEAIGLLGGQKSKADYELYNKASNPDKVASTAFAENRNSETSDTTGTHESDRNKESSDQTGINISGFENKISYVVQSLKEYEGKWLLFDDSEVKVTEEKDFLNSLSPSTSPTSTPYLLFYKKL
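USP1/UAF1 complex at 1 nM was preincubated with compound for 15 min at room temperature, then Ub-Rho substrate (150nM final) was added. Fluorescence (480/540 nm) was read kinetically, 6 reads every 60 seconds.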
Numbers stand for hits; - = inactive; ? = inconclusive; . = no result given; [ ] = another dose, or the depositor's remark. Unless noted, calls come from the whole dose curve; as a rule, active = well fitted curve in the direction sought with a large enough effect; inconclusive = small, poorly fitted or top-dose-only effect, or another doubt; inactive = no such curve, though single readings can be large; an effect the other way counts as inactive or inconclusive.

SMILES	GCN5L2 inh	PLK1 PBD inh	VDR inh	TSG101-PTAP inh	USP1-UAF1 inh
NC(=O)CN1CCN(c2nc(-c3ccc(F)cc3)cs2)CC1	-	30µM	-	-	-
CCOc1cc(/C=N/N=C2/NC(=O)C(CC(=O)O)S2)ccc1OCc1ccc(Cl)cc1Cl (stereo unspecified)	-	27µM	-	-	-
O=C(CCCn1c(=S)[nH]c2ccsc2c1=O)Nc1ccc(F)cc1	.	-	.	.	-
Cc1occc1C(=O)Nc1ccc(S(N)(=O)=O)cc1	-	21µM	?	-	-
CC(C)(C)OC(=O)N1CCC(c2c(C(=O)NCCN3CCC(Cc4ccccc4)CC3)cnn2-c2cccc(Cl)c2)CC1	-	.	-	.	-
CCCC[C@@H](C=O)NC(=O)[C@H](CC(C)C)NC(=O)OCc1ccccc1	-	.	35µM	.	.
Cc1nn(CC(=O)N(C)C2CCS(=O)(=O)C2)c(C)c1S(=O)(=O)N(C)C (stereo unspecified)	-	-	-	-	-
COc1nc(-c2ccccc2)c2cc(C)ccc2n1	-	21µM	?	-	-
Cc1cccc(N2CCN(C(=O)Cn3sc4nc(C)cc(C)c4c3=O)CC2C)c1 (stereo unspecified)	?	1.7µM	16µM	-	-
COc1ccc(C2CC(c3ccccc3)Oc3cc4c(cc32)OCO4)cc1 (stereo unspecified)	.	.	-	.	.
NS(=O)(=O)c1ccc(N=Nc2ccc(=O)[nH]c2O)cc1	-	26.7µM	-	-	?
O=C(O)c1ccc(-c2nc(-c3ccc(Cl)c(Cl)c3)cs2)cc1	-	27µM	-	-	-
COc1ccc(N2C(S)=C(C#N)C(=O)NC2c2ccco2)cc1 (stereo unspecified)	-	?	39.8µM	-	-
S=C(c1cn(Cc2ccccc2)c2ccccc12)N1CCOCC1	-	-	-	-	-
Nc1ncc(Br)cc1S(=O)(=O)NCCC(=O)NC1CCCCC1	-	27µM	-	-	-
Cc1cccc(OCc2nc(CC(=O)Nc3ccc(C)cc3C)cs2)c1	-	.	-	.	-
O=C(CC1C[C@H](C(=O)N2CCCCC2)[C@@]2(CCc3ccccc3)c3[nH]c4ccccc4c3CCN2C1=O)NCCCn1ccnc1 (stereo partly specified)	-	-	-	-	-
Cc1ccc(S(=O)(=O)N/N=C/c2ccccc2O)cc1	?	-	-	-	-
COc1ccc(Oc2coc3cc(OC(=O)c4cccs4)ccc3c2=O)cc1	-	-	-	-	-
CC1CN(C(=O)c2cc3cc(Cl)cc(Cl)c3oc2=O)CC(C)O1 (stereo unspecified)	-	21µM	-	-	-
Cc1nn(C)cc1/C=N/NC(=S)Nc1ccccc1	-	12µM	89µM	-	-
O=C(c1ccccc1)[C@@H]1[C@@H](C(=O)c2ccc(F)cc2)[C@@]2(C(=O)Nc3ccccc32)[C@H]2c3ccccc3C=CN12	-	-	?	-	28µM
COc1ccc(S(=O)(=O)NCC2CCC(C(=O)NCc3ccco3)CC2)cc1 (stereo unspecified)	-	11µM	-	-	-
Cc1ccccc1CSc1nc2c(sc3ccccc32)c(=O)n1CCCC(=O)NCCCOC(C)C	-	.	-	.	-
COc1cccc(CNC(=O)CCNS(=O)(=O)c2ccc(Br)s2)c1	-	27µM	?	-	-
SMILES	GCN5L2 inh	PLK1 PBD inh	VDR inh	TSG101-PTAP inh	USP1-UAF1 inh
O=C(O)c1ccccc1Nc1cc(Cl)c2nonc2c1[N+](=O)[O-]	-	7.5µM	35µM	-	?
Cc1nc(C(F)(F)F)ccc1C(=O)N1CCC1(C)C(=O)NCc1cccs1 (stereo unspecified)	.	-	.	.	.
COc1ccc(OCC(=O)O/N=C(\N)Cc2ccc(Cl)cc2)cc1	-	-	-	-	-
Nc1[nH]n(-c2ccccc2)c(=O)c1N=Nc1ccccc1[N+](=O)[O-]	-[0.501 µM]	-	-	-	-
Cc1ccc(S(=O)(=O)Nc2ccccc2C(=O)Nc2nc(-c3ccc(F)cc3)cs2)cc1	?	27µM	-	-	-
CCOC(=O)c1c(NC(=O)C(C)Sc2cn(CCNC(=O)c3ccc(OC)cc3)c3ccccc23)sc2c1CCC2 (stereo unspecified)	-	.	-	.	-
CNc1ncncc1-c1ccccc1C(F)(F)F	-	.	?	.	.
COc1cc(OC)cc(C(=O)NCc2nc(-c3ccccc3)no2)c1	-	-	-	-	-
Cc1ccc(CNC(=O)c2cn(C3CCCCC3)c(=O)c3c2c2ccccc2n3C)o1	-	?	79µM	-	-
COc1cc(C(=O)NCc2ccco2)cc(OC)c1OC	-	-	-	-	-
COC1=CC(=O)c2nc(Cl)ccc2C1=O	.	-	.	.	.
Cc1ccc(C)c(N2CCN(C(=O)c3cccn3-c3nnc(N4CCCCC4)s3)CC2)c1	-	.	-	.	-
COc1ccc(Br)cc1CNC(=O)CN1CCSc2ccccc21	-	.	-	.	-
CCOc1cccc(CNc2ccc(O)cc2)c1OCc1ccc(Cl)cc1Cl	-	-	50.1µM	-	31.6µM
COc1ccc(S(=O)(=O)N2CCC(C(=O)N[C@H](C(=O)NCc3ccco3)C(C)C)CC2)cc1	-	-	-	-	-
COc1ccc(CNc2ncnc3ccc(-c4ccc(N(C)C)cc4)cc23)c(OC)c1	-	.	?	.	.
Cc1cc(C(=O)OCC(=O)Nc2ccc(F)c(F)c2F)c(C)o1	-	?	79µM	-	-
NS(=O)(=O)c1ccc(NC(=O)c2c(F)cccc2Cl)cc1	-	-	-	-	-
O=C(O)c1cccc(Cn2c(Cl)c(/C=N/NC(=O)c3cc4ccccc4cc3O)sc2=O)c1	?	27µM	?	-	?
O=C(Nc1cc(S(=O)(=O)Nc2ccc(Cl)cc2)ccc1O)c1ccc(S(=O)(=O)N2CCCCCC2)cc1	-	12µM	?	-	-
NC(=O)c1ccc[n+]([C@@H]2OC(COP(=O)([O-])OP(=O)(O)OCC3OC(n4cnc5c(N)ncnc54)C(OP(=O)(O)O)C3O)C(O)C2O)c1 (stereo partly specified)	-	.	-	.	.
Nc1cccc2c1C(=O)N(C(=O)/C=C/c1cccc(F)c1)C2=O	-	?	40µM	-	-
Cc1ccc(C)c(NC(=O)c2ccc(S(=O)(=O)N(C)CC3CCCO3)cc2)c1 (stereo unspecified)	.	-	-	-	-
COc1ccccc1N1CCN(CC(O)COc2ccc(C)cc2C(C)(C)C)CC1 (stereo unspecified)	-	.	-	.	?
O=C(O)/C=C\C(=O)Nc1ccc(Oc2ccccc2)cc1	-	-	-	-	-
SMILES	GCN5L2 inh	PLK1 PBD inh	VDR inh	TSG101-PTAP inh	USP1-UAF1 inh
COCCN(C(=S)Nc1ccc(OC)cc1)C1CCN(C(C)=O)CC1	-	-	-	-	-
O=C(/C=C/c1cn(-c2ccccc2)nc1-c1cccnc1)c1ccco1	-	-	50µM	-	-
CCOc1ccccc1CNC(=O)c1cnn(-c2ccc(C)cc2)c1-n1cccc1	-	.	-	.	-
Oc1ccccc1/C=N/n1cnn(Cc2ccccc2Cl)c1=S	-	4.7µM	?	-	-
CCCCc1cn([C@@H](CCCCN)C(=O)N2CCNCC2)nn1	-	21µM	-	-	-
COc1cccc(CNC(=O)C(NS(=O)(=O)c2ccc3c(c2)oc(=O)n3C)C(C)C)c1 (stereo unspecified)	-	.	-	.	-

High-throughput results: PubChem BioAssay, National Center for Advancing Translational Sciences (NCATS)
